These results are taken from PubChem BioAssay (NCI).

Some test systems named below: SK-MEL-2 melanoma; EKVX NSCLC; SN12C renal; UO-31 renal; TK-10 renal; ACHN renal; CAKI-1 renal; A498 renal; CCRF-CEM leukemia; MOLT-4 leukemia; SR leukemia; RPMI-8226 leukemia; OVCAR-8 ovarian; OVCAR-5 ovarian; OVCAR-4 ovarian; SK-OV-3 ovarian; IGROV1 ovarian; OVCAR-3 ovarian; HS 578T breast; NCI/ADR-RES ovarian.
What all share (test): NCI-60 one-dose screen, 48 h (100 = growth as untreated, 0 = no growth, -100 = all killed)
Holding throughout (details): 10 µM unless noted

About 83,000 compounds went through this panel and 20% of them were active in at least one assay; those are over-represented in the sample as a whole.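 96-well plates, one dose, 48 hours. Percent growth reported; active if below 10.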 Unmarked numbers belong to inactive results. Active and inactive are the calls of the source.

For `COc1cc2ncnc(Nc3ccc(S(=O)(=O)Nc4cc(C)on4)cc3)c2cc1OCCCN1CCOCC1`, the growth in the experiment on SK-MEL-2 melanoma was 101%; in the experiment with EKVX NSCLC, 93.4%; in the experiment with SN12C renal it was 104%; in the experiment on UO-31 renal, 88.1%; in the experiment with TK-10 renal it was 95.3%; in the experiment on ACHN renal, 106%. Also, the growth in the experiment on CAKI-1 renal is 98%; in the experiment on A498 renal, 104%; in the experiment with CCRF-CEM leukemia, 104%; in the experiment with MOLT-4 leukemia, 101%; in the experiment on SR leukemia it was 103%; with RPMI-8226 leukemia it was 106%. Also, the growth with OVCAR-8 ovarian was 98.2%; with OVCAR-5 ovarian, 106%; in the experiment on OVCAR-4 ovarian, 94.8%; in the experiment on SK-OV-3 ovarian, 95%; in the experiment with IGROV1 ovarian, 108%; in the experiment with OVCAR-3 ovarian, 113%. Also, the growth is 103% with HS 578T breast and 106% with NCI/ADR-RES ovarian.

For the molecule `CCN1C(=O)N(CC)C2C1NC(=S)N2/N=C/C=C/c1ccccc1` (stereo not given), the growth is 10.6% in the experiment on SK-MEL-2 melanoma; 27.8% in the experiment with EKVX NSCLC; 26.2% in the experiment on SN12C renal; 40.7% in the experiment with UO-31 renal; 49.6% with TK-10 renal; 22.8% in the experiment with ACHN renal. Further, the growth with CAKI-1 renal was 27.2%; in the experiment on A498 renal it was -6.35% (active); in the experiment on CCRF-CEM leukemia, 2.75% (active); in the experiment with MOLT-4 leukemia it was 8.08% (active); with SR leukemia it was 7.76% (active); in the experiment with RPMI-8226 leukemia, -8.74% (active). For the same molecule, the growth was 6.3% (active) with OVCAR-8 ovarian; 59.6% in the experiment with OVCAR-5 ovarian; 46.9% in the experiment on OVCAR-4 ovarian; 20.4% in the experiment with SK-OV-3 ovarian; 21% with IGROV1 ovarian; -8.49% (active) in the experiment on OVCAR-3 ovarian. Further, the values for the growth in the experiment with HS 578T breast and with NCI/ADR-RES ovarian were 13.6% and 0.601% (active), respectively.

Regarding `O=C1c2c(c3c4cccnc4[nH]c3c3ccc4ccccc4c23)C(=O)N1O`, the growth is 91% in the experiment with SK-MEL-2 melanoma; 97.7% in the experiment on EKVX NSCLC; 26.5% in the experiment on SN12C renal; 57.6% with UO-31 renal; 133% in the experiment on TK-10 renal; 45% with ACHN renal. Besides, the growth in the experiment with CAKI-1 renal is 47%; in the experiment with A498 renal, 84.7%; in the experiment on CCRF-CEM leukemia, 15.3%; in the experiment on MOLT-4 leukemia, 6.42% (active); in the experiment on SR leukemia, 17.8%; in the experiment with RPMI-8226 leukemia, 16%. The growth with OVCAR-8 ovarian is 46%; in the experiment on OVCAR-5 ovarian, 110%; in the experiment with OVCAR-4 ovarian, 53.8%; in the experiment with SK-OV-3 ovarian it was 75.5%; in the experiment with IGROV1 ovarian it was 38%; in the experiment with OVCAR-3 ovarian it was 14.4%. The growth in the experiment on HS 578T breast is 70.9%; in the experiment with NCI/ADR-RES ovarian, 94.3%.

As to `O=C1/C(=C/c2cccc([N+](=O)[O-])c2)COc2ccc(O)c(O)c21`, the growth in the experiment on SK-MEL-2 melanoma was -25.4% (active); in the experiment with EKVX NSCLC, 34.7%; in the experiment on SN12C renal, -71.3% (active); in the experiment on UO-31 renal it was -98.8% (active); in the experiment on TK-10 renal, -48.5% (active); in the experiment on ACHN renal, -98.4% (active). In addition, the growth in the experiment on CAKI-1 renal was -67.5% (active); with A498 renal, 99.7%; in the experiment with CCRF-CEM leukemia, 0.148% (active); in the experiment with MOLT-4 leukemia, -1.81% (active); in the experiment with SR leukemia it was 8.03% (active); in the experiment with RPMI-8226 leukemia, -24.7% (active). Besides, the growth in the experiment on OVCAR-8 ovarian was 5.45% (active); with OVCAR-5 ovarian, -48.8% (active); in the experiment with OVCAR-4 ovarian it was 15.3%; in the experiment with SK-OV-3 ovarian, 68.9%; with IGROV1 ovarian it was -21.6% (active); in the experiment on OVCAR-3 ovarian, -83.6% (active). Moreover, the growth is 6.86% (active) in the experiment with HS 578T breast and 9.52% (active) in the experiment on NCI/ADR-RES ovarian.

On to `O=C(NS(=O)(=O)c1ccccc1)n1cc(-c2ccncc2)c(-c2cc(O)cc(Cl)c2)n1`, for which the growth in the experiment with SK-MEL-2 melanoma was 95.5%; in the experiment on EKVX NSCLC, 107%; with SN12C renal, 100%; in the experiment on UO-31 renal it was 91.9%; in the experiment with TK-10 renal, 127%; in the experiment on ACHN renal it was 84.5%. For the same molecule, the growth is 94.2% in the experiment on CAKI-1 renal; 103% with A498 renal; 87.4% with CCRF-CEM leukemia; 79.3% in the experiment with MOLT-4 leukemia; 42.6% with SR leukemia; 85.2% in the experiment on RPMI-8226 leukemia. The growth in the experiment with OVCAR-8 ovarian is 104%; with OVCAR-5 ovarian, 115%; with OVCAR-4 ovarian it was 92.2%; in the experiment on SK-OV-3 ovarian it was 107%; with IGROV1 ovarian, 99.4%; with OVCAR-3 ovarian, 108%. Also, the growth was 104% in the experiment with HS 578T breast and 97.3% in the experiment on NCI/ADR-RES ovarian.

As for `CN(C)CC1C(=O)O[C@H]2[C@H]1CC/C(COC(=O)NCc1ccc(Cn3c(=O)sn(CCCI)c3=O)cc1)=C\CC[C@@]1(C)O[C@@H]21` (stereo not given in full), the growth is 63.3% with SK-MEL-2 melanoma; 89.7% in the experiment with EKVX NSCLC; 18.9% in the experiment with SN12C renal; 1.41% (active) with UO-31 renal; -63.3% (active) with TK-10 renal; -48.8% (active) in the experiment on ACHN renal. Further, the growth in the experiment with CAKI-1 renal was -63.8% (active); in the experiment on A498 renal, 105%; in the experiment on CCRF-CEM leukemia, -10.1% (active); in the experiment on MOLT-4 leukemia it was -1.36% (active); in the experiment with SR leukemia, -28.6% (active); in the experiment on RPMI-8226 leukemia, -29.7% (active). The growth was -68.2% (active) with OVCAR-8 ovarian; 105% in the experiment on OVCAR-5 ovarian; 6.44% (active) in the experiment on OVCAR-4 ovarian; 99.5% in the experiment on SK-OV-3 ovarian; -81.8% (active) in the experiment on IGROV1 ovarian; -96.4% (active) in the experiment with OVCAR-3 ovarian. The growth was 82.5% in the experiment on HS 578T breast and 98.8% with NCI/ADR-RES ovarian.

`CCN1C(=O)N(CC)C2C1NN=c1s/c(=C\c3ccccc3)c(=O)n12` (stereo not given): the growth in the experiment on SK-MEL-2 melanoma is 42.5%; in the experiment with EKVX NSCLC, 47.1%; with SN12C renal, 26.5%; in the experiment on UO-31 renal, 37.9%; in the experiment on TK-10 renal, 65.6%; in the experiment with ACHN renal it was 30.2%. Further, the growth in the experiment with CAKI-1 renal is 27.1%; in the experiment on A498 renal it was 9.75% (active); in the experiment on CCRF-CEM leukemia it was 6.04% (active); with MOLT-4 leukemia, 10.9%; in the experiment with SR leukemia it was 14.8%; in the experiment on RPMI-8226 leukemia, 11.6%. The growth was -9.95% (active) in the experiment on OVCAR-8 ovarian; 30.2% in the experiment with OVCAR-5 ovarian; 48.1% in the experiment on OVCAR-4 ovarian; 33.5% in the experiment on SK-OV-3 ovarian; 19.8% with IGROV1 ovarian; -7.69% (active) in the experiment with OVCAR-3 ovarian. In addition, the growth in the experiment on HS 578T breast is 16.8%; in the experiment on NCI/ADR-RES ovarian, 2.31% (active).
